Data on 3 molecules can be found in ChEMBL document CHEMBL1157539, “Thousands of chemical starting points for antimalarial lead identification” (Nature, 2010).

Common to all, as to type: functional
Assay [1] deals with Plasmodium falciparum. In words: GSK_TCMDC: Inhibition of Plasmodium falciparum 3D7 in whole red blood cells, using parasite LDH activity as an index of growth. Test compounds present at 2uM.
The test system of assay [2] is Plasmodium falciparum. In words: GSK_TCMDC: Inhibition of Plasmodium falciparum Dd2 in whole red blood cells, using parasite LDH activity as an index of growth. Test compounds present at 2uM.
Assay [3] relates to HepG2. In words: GSK_TCMDC: Percent inhibition of human HepG2 cell line. Test compounds present at 10uM.

A word on the Inhibition: it is the share of the control response that was lost under treatment. Low values mean little suppression, high ones strong suppression. Consider `Cc1ccc(F)cc1S(=O)(=O)NCC(C)c1ccc(NC(=O)Nc2cccc(F)c2)cc1` (centres undefined), for which the Inhibition in assay [1] came out at 95%; in assay [2], 5%; in assay [3] it was 20%.
Consider `CCCCCN1CCCC(NS(=O)(=O)c2cccc(C(=O)Nc3cccc(C(F)(F)F)c3)c2)C1.O=C(O)C(F)(F)F` (centres undefined), for which the Inhibition stood at 86% in assay [1], 5% in assay [2] and 22% in assay [3].
Turning to `CC(C)NCc1cccc(-c2cccc(NC(=O)c3cccc(C#N)c3)c2)c1.O=C(O)C(F)(F)F`, the Inhibition in assay [1] was found to be 99%; in assay [2] it was 22%; in assay [3] it was 12%.
